# Screens: PubChem BioAssay, National Center for Advancing Translational Sciences (NCATS)
# The list is not random: actives were taken first. Their share in the collection is about 8.2%.
# MCF10A rerep: inducers of DNA re-replication in MCF 10A breast cells. Potency, µM (titrated, usually from 46.1 µM), inactives show at the highest dose activity, positive = re-replication, usual class: activators. AID 624296. actives 2.9% (n = 350,000). MCF 10A DNA re-replication, Hoechst nuclear intensity, 48 h; also: % of control where 0% means no effect; nearly all actives have a fitted effect of over 50% in size
# KB-3-1 tox: KB-3-1 parental cell cytotoxicity; KB-3-1 viability, CellTiter-Glo ATP luminescence, 72 h; Potency, µM (doses to about 46.1 µM), actives largely listed as cytotoxic; actives 1.4% (n = 400,000); AID 1347075; also: % is scaled to controls: 0 for no effect and ±100 for the full control effect; nearly all actives have a fitted effect of over 60% in size
#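 72 h, 37 °C compound treatment of KB-3-1 parental cells; CellTiter-Glo added, 10 min, luminescence read. Data corrected against DMSO-only plates and normalized before curve fitting.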
# SW480 rerep: DNA re-replication induction in SW480 cells | AID 624297 | Potency, µM (top dose mostly 46.1 µM), without a hit: at the highest dose re-replication activation, most hits filed as activators | actives 1.8% (n = 340,000) | SW480 DNA re-replication, Hoechst DNA content imaging, 48 h; also: % of control where 0% means no effect; nearly all actives have a fitted effect of over 55% in size
#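 Per well, 250 cells were exposed to pinned compound for 48 hr. Nuclear DNA was visualised with Hoechst (40 min, 37 C) and total object intensity recorded by fluorescence scanning.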
# KB-V1 MDR tox: KB-V1 MDR subline cytotoxicity; AID 1347076; actives 3.4% (n = 400,000); KB-V1 MDR cells viability, CellTiter-Glo, 72 h; Potency, µM (top dose mostly 46.1 µM), actives largely listed as cytotoxic; also: % is scaled to controls: 0 for no effect and ±100 for the full control effect; nearly all actives have a fitted effect of over 60% in size
#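 Cells of the MDR subline KB-V1 are plated, dosed with compound at multiple concentrations, and incubated 72 h at 37 degrees C; CellTiter-Glo is then added and luminescence read after 10 min.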
# ELG1 DNA repair: inhibitors of ELG1-dependent DNA repair in HEK293T cells. HEK293T ELG1-luciferase reporter, luminescence, 16 h; DNA damage induced by 5-fluorouridine. Potency, µM (series often up to 46.1 µM), inactives show top-dose activity change, negative = inhibition, actives largely listed as inhibitors. actives 2.3% (n = 330,000). AID 504467; also: % is scaled to controls: 0 for no effect and ±100 for the full control effect; nearly all actives have a fitted effect of over 55% in size
#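 Reporter activity after DNA damage by 5-fluorouridine is monitored. Compound-treated cells incubate 16 hr at 37 °C, then ONE-Glo is added for 30 min before luminescence reading.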
# An asterisk follows results filed as active; i = inactive; ? = inconclusive; . = not tested or not shown; ! = repeats disagree. Calls follow the shape of the dose curve; as a rule, active = well fitted curve in the direction sought with a large enough effect; inconclusive = small, poorly fitted or top-dose-only effect, or another doubt; inactive = no such curve, though single readings can be large; an effect the other way counts as inactive or inconclusive. Potency is read from the fitted curve at half-maximal effect.
SMILES,MCF10A rerep,KB-3-1 tox,SW480 rerep,KB-V1 MDR tox,ELG1 DNA repair
Cc1c(P(=S)(c2ccccc2)c2ccccc2)[n+]2ccccc2n1C/C=C/c1ccccc1,.,10.3µM*,.,i,.
CCOC(=O)[C@]12CCC=C1N(Cc1ccc(Cl)cc1Cl)C(=O)[C@H](CC(=O)NCCCOC)C2,.,i,.,i,.
Cc1cc(C)c(C(=O)Nc2ccc(Br)c(C(F)(F)F)c2)c(C)c1,23.1µM*,?,?,i,-7.3%
O=C(c1ccc(C(F)(F)F)cc1)N1CCN(c2ccc(N3CCOCC3)nn2)CC1,14.4%,i,-7.8%,16.4µM*,-2.7%
Cc1ccc(NC(=O)N(CCCN2CCOCC2)Cc2cc3cc4c(cc3[nH]c2=O)OCO4)cc1,24.4%,i,3.8%,i,21.0%
O=S(=O)(Nc1ccccc1N1CCCCC1)c1ccc(Cl)s1,2.6%,13µM*,-1.2%,i,1.5%
CN1CC=C2C(C#N)=C(N)C(C#N)(C#N)C(CCc3ccccc3)C2C1 (centres undefined),16.7%,i,5.1%,18.4µM*,3.2%
Cc1cccc(C(=O)NC(=S)Nc2ccc(N3CCOCC3)cc2)c1,?,i,-1.5%,18.4µM*,-5.0%
CCN(CC)c1ccc(NC(=O)c2ccccc2F)cc1S(=O)(=O)Nc1ccccc1OC,2.0%,i,-78.7%,9.2µM*,6.2%
COc1cccc(CN(C(=O)/C=C/c2ccco2)C2CCS(=O)(=O)C2)c1 (centres undefined),-1.6%,i,-2.8%,i,9.2%
Cc1cccc(N2CCN(C(=O)C3CCCN(S(=O)(=O)c4cnc[nH]4)C3)CC2C)c1 (centres undefined),?,i,8.7%,i,23.1µM*
O=C(CNC(=O)C1CCCCC1)OCC(=O)c1ccc(-c2ccccc2)cc1,.,i,.,i,.
O=C(Cn1nc(N2CCN(c3ccccc3)CC2)ccc1=O)NCc1ccccc1F,.,?,.,i,.
S=C(NC1CCCC1)N1CCN(c2ccccn2)CC1,20.8%,i,-5.8%,20.6µM*,-1.2%
COc1ccc(C(=O)c2sc(NC(C)C)nc2N)cc1OC,?,?,0.2%,?,?
OC(CCN1CCC2CCC(C2)C1)c1ccc(Br)cc1 (centres undefined),16.5%,?,14.6µM*,i,.
Cc1cccc(C)c1OCC(=O)N[C@@H](Cc1ccccc1)[C@@H](O)C[C@H](Cc1ccccc1)NC(=O)[C@H](C(C)C)N1CCCNC1=O,?,i,?,i,.
CCOC(=O)[C@]12CCC=C1N(Cc1cccc3ccccc13)C(=O)[C@H](CC(=O)NCCC(C)C)C2,.,?,.,16.4µM*,.
OC[C@H]1O[C@@H](c2nc(-c3cccc4ccccc34)no2)[C@H](O)[C@@H]1O,.,i,.,i,.
Cn1c(=O)c(C(=O)NNC(=O)c2ccccc2F)c(O)c2ccccc21,19.3%,?,?,?,-13.5%
COC(=O)Nc1ccc(S(=O)(=O)N2CCCCCC2)cc1,?,i,19.4%,18.4µM*,-6.5%
CSc1ccccc1NC(=O)CSCc1nc2sc(C)c(C)c2c(=O)[nH]1,2.31µM*,i,-25.6%,i,-2.1%
COC(=O)Cc1ccc(NC(=O)C(c2ccccc2)c2ccccc2)cc1,14.3%,i,1.9%,8.2µM*,-1.8%
COc1ccc(/C=C/C(=O)c2cc(F)ccc2OC(=O)c2ccccc2OC)cc1OC,13µM*,5.17µM*,?,3.26µM*,?
O=C(CNS(=O)(=O)c1ccc(Br)s1)N1CCN(c2ccc(F)cc2)CC1,11.5%,23.1µM*!,0.5%,18.4µM*!,-4.7%
SMILES,MCF10A rerep,KB-3-1 tox,SW480 rerep,KB-V1 MDR tox,ELG1 DNA repair
COc1ccc(C(=O)Nc2cccc(C(=O)N3CCCC3)c2)cc1,-5.1%,i,-8.8%,20.6µM*,?
CCN(CC)S(=O)(=O)c1ccc(N2CCN(c3cccc(OC)c3)CC2)c([N+](=O)[O-])c1,1.0%,i,-6.0%,2.91µM*,?
OCC1(CCOc2ccccc2)CCN(C2Cc3ccccc3C2)CC1,18.4µM*,i,-0.3%,i,3.8%
C[C@H](NC(=O)c1nc[nH]c1C(=O)N[C@@H](Cc1ccccc1)C(=O)OC(C)(C)C)C(=O)OC(C)(C)C,?,?,14.6%,?,?
CC(=O)Nc1cc(Br)ccc1O,0.731µM*,i,-10.6%,i,-1.8%
O=C(Nc1ccc2nc([C@H]3C[C@H](O)[C@@H](CO)O3)[nH]c2c1)NC(c1ccccc1)c1ccccc1,.,i,.,i,.
COc1cc(OC)c(NC(=O)Nc2nnc(N(C)C3CCCCC3)s2)cc1Cl,.,i,.,i,.
COc1cc2c(cc1OC)C(Cc1ccccc1[N+](=O)[O-])=NCC2,7.6%,?,-5.7%,20.6µM*,.
Cc1ccc(C2NC(c3ccc4c(c3)OCO4)=CC(c3cc(Br)ccc3O)N2)cc1 (centres undefined),.,i,.,i,.
COCCNC(=O)c1cc(S(=O)(=O)N2CCC3(CC2)OCCO3)ccc1F,.,i,.,i,.
Cc1ccc(S(=O)(=O)C(C#N)c2nc3ccccc3nc2N2CCCC2)cc1 (centres undefined),?,i,7.4%,18.4µM*,?
O=C(C[n+]1c(Cl)cc(Cl)c2ccccc21)c1ccccc1,.,i,.,i,.
CCOC(=O)C1(S(=O)(=O)c2ccccc2)CCN(Cc2ccc(Cl)cc2)CC1,5.5%,?,5.6%,10.3µM*,?
COc1cc(/C=C/c2cc[n+](C)cc2)ccc1OCC(=O)Nc1ccccc1,7.0%,i,18.4µM*,?,?
O=C(Nc1c(C(=O)c2ccc(Cl)cc2)oc2ccccc12)c1cc(=O)c2ccccc2o1,.,i,.,?,.
O=C1CCCC2=C1C1(CCOCC1)N=C(Nc1nc3ccccc3o1)N2,.,i,.,i,.
O=C(N/N=C/c1ccccc1Cl)c1n[nH]c2c1CCCC2,-1.6%,?,-2.7%,i,?
CCOC(=O)Cc1c(C)c2ccc(N(CC)CC)cc2oc1=O,18.4µM*,i,14.6µM*,?,?
Cc1ccc2c(C)c(C(=O)N3CCN(c4ncccn4)CC3)oc2c1C,?,.,4.0%,.,-5.7%
COc1ccc(/C=C/c2nnc(NC(=O)CSc3ccc(C)cc3)s2)cc1,8.2µM*,?,?,i,11.7%
Cc1ccc(NC(=S)NCc2cccn2C)cc1,26.2%,i,20.6µM*,?,5.3%
